“And” between values parts separate entries of the source, which are not always exact repeats. Identical values can stand only once. Results filed as inconclusive are left out. The source made the active and inactive calls. The call rests on the fitted dose curve.
biological target: 5-hydroxytryptamine receptor 2A (Homo sapiens) (UniProt P28223); assay: 5-hydroxytryptamine receptor 2A (HTR2A) small molecule agonists, cell-based qHTS assay (AID 1963587); conditions: HTR2A-CHO cells, calcium flux fluorescence, agonist mode; series mostly up to 76.8 µM; activation: at the top concentration; further: nearly all actives have a fitted effect of over 30% in size
Sequence (P28223 whole entry, looked up): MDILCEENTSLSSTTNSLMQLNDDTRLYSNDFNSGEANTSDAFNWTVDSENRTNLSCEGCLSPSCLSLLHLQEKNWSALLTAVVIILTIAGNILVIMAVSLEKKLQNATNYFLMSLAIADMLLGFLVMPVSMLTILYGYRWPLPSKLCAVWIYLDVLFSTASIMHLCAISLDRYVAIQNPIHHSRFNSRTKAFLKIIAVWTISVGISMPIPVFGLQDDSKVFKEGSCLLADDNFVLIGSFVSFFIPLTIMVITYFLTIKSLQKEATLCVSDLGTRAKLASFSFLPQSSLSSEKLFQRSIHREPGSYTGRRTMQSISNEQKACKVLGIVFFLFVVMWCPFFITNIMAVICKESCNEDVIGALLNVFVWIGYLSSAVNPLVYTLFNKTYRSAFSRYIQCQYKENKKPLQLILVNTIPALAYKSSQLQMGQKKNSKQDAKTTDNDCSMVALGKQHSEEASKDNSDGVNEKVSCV
Text: National Center for Advancing Translational Sciences [NCATS]
Division of Preclinical Innovation [DPI]
U.S. Environmental Protection Agency [EPA]
National Institutes of Environmental Health Sciences [NIEHS]
National Toxicology Program [NTP]
U.S. Food and Drug Administration [FDA]
The HTR2A receptor is a subtype of the 5-HT2 receptor that belongs to the serotonin receptor family and is a G protein-coupled receptor (GPCR). The HTR2A-CHO cell line stably expressing human 5-hydroxytryptamine receptor 2A (HTR2A) can be used for screening agonists of interactions between 5-HT2 and its ligands. The HTR2A-CHO calcium flux assay is a homogeneous fluorescence-based assay for detecting the intracellular calcium level using FDSS kinetic plate reader system.
HTR2A-CHO cells were dispensed at 2000 cells/3uL/well in 1536-well black-clear bottom plates using a Multidrop Dispenser. After the assay plates were incubated at a 37 C/5% CO2 incubator for 18 h, 3 uL of Dye Loading Buffer was transferred to the assay plate by a Flying Reagent Dispenser. The assay plates were incubated at 37 C for 1h. For agonist mode, 23 nL of compounds dissolved in DMSO, positive controls or DMSO only was transferred to the assay plate by a pin tool. The fluorescence intensity in the plates was measured using FDSS 7000EX kinetic plate reader for 2 min at 1 sec intervals.
On the % scale 0 is the no-effect control and ±100 the full control effect; potency means the concentration at half of the fitted maximal effect.

Row | Compound | Potency | activation
1 | OC(c1ccc(Cl)cc1)(c1cncnc1)c1ccccc1Cl (stereo not given) | inactive | 
2 | Nc1nc(N)nc(Cl)n1 |  | 1.23% (inactive)
3 | C=CC=O |  | -0.572% (inactive)
4 | O=C(O)CCCOc1ccc(Cl)cc1Cl | inactive | 
5 | N#CCBr |  | -1.13% (inactive)
6 | COCC(=O)N(c1c(C)cccc1C)[C@H](C)C(=O)OC |  | 4.83% (inactive)
7 | N#CC(Br)Br | inactive | 
8 | Cc1ccc([N+](=O)[O-])cc1 | inactive | 
9 | Brc1ccc(Oc2cc(Br)c(Br)cc2Br)c(Br)c1 | inactive | 
10 | Cl/C=C/CCl |  | -0.0829% (inactive)
11 | CCCCCCOC(=O)c1ccccc1C(=O)OCCCCCC | inactive | 
12 | COCC(=O)N(c1c(C)cccc1C)N1CCOC1=O |  | -0.551% (inactive)
13 | CCCCCCCC[N+](C)(CCCCCCCC)CCCCCCCC |  | 7.03% (inactive)
14 | Cc1cc(N=Nc2ccccc2C)ccc1N |  | 17.1% (inactive)
15 | COS(=O)(=O)OC | inactive | 
16 | CCCCOCCOC(C)=O | inactive | 
17 | Sc1ccccc1Cl |  | -12.7% [at 35.6 µM] (inactive)
18 | CCOC(=O)C(c1c(O)c2ccccc2oc1=O)c1c(O)c2ccccc2oc1=O |  | -2.34% [at 35.6 µM] (inactive)
19 | COc1cc(OC)nc(NC(=O)NS(=O)(=O)c2ncccc2C(=O)N(C)C)n1 |  | -0.504% (inactive)
20 | O=C(O)c1cc(Cl)ccc1Cl |  | 5.58% (inactive)

Row | Compound | Potency | activation
21 | CC(=[OH+])/C=C(/C)[O-].CC(=[OH+])/C=C(\C)[O-].CC(=[OH+])/C=C(\C)[O-].[Fe] |  | -2.49% (inactive)
22 | CCC[CH2][Sn]([Cl])([Cl])[CH2]CCC | inactive | 
23 | C=C(C)CCl | inactive | 
24 | CC1=C(C(=O)Nc2ccccc2)SCCO1 | inactive | 
25 | c1cc2c(c(N3CCNCC3)c1)OCCO2 | 60.1 nM (active) | 
26 | O=c1nc(O)n(Cl)c(=O)n1Cl | inactive | 
27 | C=CCN(CC=C)C(=O)C(Cl)Cl | inactive | 
28 | Sc1ccccc1 | inactive | 
29 | c1ccc2c(c1)Oc1ccccc1O2 | inactive | 
30 | Nc1c(Cl)c(Cl)nc(C(=O)O)c1Cl | inactive | 
31 | N#CCNCC#N |  | -0.523% (inactive)
32 | C1=Cc2cccc3cccc1c23 | inactive | 
33 | OCC(Br)CBr (stereo not given) |  | 4.96% (inactive)
34 | CCC(C)(C#N)N=NC(C)(C#N)CC (stereo not given) |  | 0.914% (inactive)
35 | O=c1c2ccccc2c(=O)c2c1cc(Cl)c1[nH]c3c([nH]c12)c(Cl)cc1c(=O)c2ccccc2c(=O)c13 |  | -0.032% (inactive)
36 | CCCCCON=O |  | 0.925% (inactive)
37 | CC(C)(O)C#N | inactive | 
38 | CCOC(=O)CP(=O)(OCC)OCC |  | 0.214% (inactive)
39 | COc1ccc(O)c(C(C)(C)C)c1 | inactive | 
40 | Nc1ccc(Cl)cc1N | 20.3 µM (active) and 6.16 µM (active) | 
